Compounds with a hit are over-represented: about 9.2% of the library has one in this group of screens.
ELG1 genotox: genotoxicity induction in ELG1-luciferase HEK293T cells; HEK293T ELG1-luciferase reporter, luminescence, 16 h; Potency, µM (top dose mostly 46 µM), usual class: activators; 330,000 compounds, 1.3% hits; also: nearly all actives have a fitted effect of over 60% in size
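Cells (2,000/well) expressing the ELG1-luciferase fusion are dosed by pin tool and kept 16 hr at 37 °C, 5% CO2. Signal comes from ONE-Glo luciferase reagent after 30 min at room temperature.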
NPC1 promoter act: activators of NPC1 promoter; Huh7 NPC1 promoter luciferase reporter, 24 h; Potency, µM (doses to about 9.22 µM), hits mostly activators; 320,000 compounds, 2.4% hits; AID 485313; also: nearly all actives have a fitted effect of over 60% in size
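Readout is luciferase luminescence, reflecting NPC1 promoter activation in stably transfected Huh7 cells after 24 h compound exposure at 37 °C in reduced-serum medium with 10% FBS.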
Rab9 promoter act: Rab9 promoter activation; 320,000 compounds, 2.8% hits; Huh7 Rab9 promoter-luciferase reporter, luminescence, 24 h; Potency, µM (top dose mostly 9.22 µM), actives largely listed as activators; AID 485297; also: nearly all actives have a fitted effect of over 60% in size
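Cells were plated at 1500 per well in reduced-serum medium with 10% FBS and left 2 h. Compound in DMSO was then added for 24 h at 37 °C. Reporter signal was read by luminescence after 10 min with luciferase detection reagent.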
FLuc counter: firefly luciferase modulation, counter-screen for miR-21 project. P08659. purified FLuc, Km substrates, luminescence inhibition. Potency, µM (highest dose often 57.5 µM), most hits filed as inhibitors. 360,000 compounds, 6.9% hits. AID 588342; also: nearly all actives have a fitted effect of over 55% in size
Target sequence (P08659 whole entry, looked up): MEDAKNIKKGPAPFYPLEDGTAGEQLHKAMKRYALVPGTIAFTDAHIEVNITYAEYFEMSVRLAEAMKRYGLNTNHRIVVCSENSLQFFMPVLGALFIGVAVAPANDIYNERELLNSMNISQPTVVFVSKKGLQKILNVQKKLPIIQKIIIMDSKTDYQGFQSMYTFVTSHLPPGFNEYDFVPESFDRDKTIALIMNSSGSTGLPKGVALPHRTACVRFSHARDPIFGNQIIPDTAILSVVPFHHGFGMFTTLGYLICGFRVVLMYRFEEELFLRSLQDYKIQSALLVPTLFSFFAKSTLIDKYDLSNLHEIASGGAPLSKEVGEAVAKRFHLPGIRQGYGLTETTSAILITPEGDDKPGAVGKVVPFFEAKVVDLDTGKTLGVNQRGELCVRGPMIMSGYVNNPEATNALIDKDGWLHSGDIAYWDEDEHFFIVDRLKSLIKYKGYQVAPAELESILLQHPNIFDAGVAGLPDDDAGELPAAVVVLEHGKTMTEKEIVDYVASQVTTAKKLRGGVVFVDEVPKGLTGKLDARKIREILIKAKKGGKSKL
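Biochemical qHTS of compounds, final roughly 60 µM downward over six points, against 10 nM purified firefly luciferase using Km concentrations of substrates (10 uM D-luciferin, 10 uM ATP) in Tris acetate pH 7.5 buffer; luminescence output.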
SMN2 splice up: enhancers of SMN2 splice variant expression; HEK293 SMN2-luciferase splicing reporter, luminescence, 30-36 h; Potency, µM (titrated, usually from 46.1 µM), actives largely listed as activators; 210,000 compounds, 2.8% hits; also: nearly all actives have a fitted effect of over 55% in size
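qHTS luciferase splicing reporter: luminescence rises when SMN2 exon 7 is included in transfected HEK293 cells. Compound exposure lasted 30-36 h at 37C, with 4.5 mM final sodium butyrate as control, followed by a ONE-Glo read.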
ELG1 DNA repair: blocks ELG1-dependent DNA repair in HEK293T cells. HEK293T ELG1-luciferase reporter, luminescence, 16 h; DNA damage induced by 5-fluorouridine. Potency, µM (top dose mostly 46.1 µM), usual class: inhibitors. 330,000 compounds, 2.3% hits; also: nearly all actives have a fitted effect of over 55% in size
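Luminescence from the luciferase reporter, measured 30 min after ONE-Glo reagent at room temperature, was the read-out. Beforehand, 2,000 cells per well were exposed for 16 hr at 37 °C to 5-fluorouridine together with compound or vehicle.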
A number is an active result; . = inactive; ? = inconclusive; / = no result shown. Calls follow the shape of the dose curve; as a rule, active = well fitted curve in the direction sought with a large enough effect; inconclusive = small, poorly fitted or top-dose-only effect, or another doubt; inactive = no such curve, though single readings can be large; an effect the other way counts as inactive or inconclusive.

SMILES | ELG1 genotox | NPC1 promoter act | Rab9 promoter act | FLuc counter | SMN2 splice up | ELG1 DNA repair
O=C(NCCc1ccccn1)c1cc(-c2cccc3ccccc23)nc2ccccc12 | . | . | . | . | . | 23µM
Cc1ccccc1OCC(=O)Nc1nnc(S(=O)(=O)N2CCCCCC2)s1 | / | / | / | . | / | /
Cc1cc(C(=O)NCc2ccccc2Cl)c2ccccc2n1 | . | . | . | ? | / | .
Nc1ccc(C(=O)N/N=C/c2cn(Cc3ccccc3F)c3ccccc23)cc1 | . | . | . | 24µM | / | .
CC(=O)c1ccc(OCCn2c(SCC(=O)O)nc3ccccc32)cc1 | . | . | . | . | / | .
CCOc1ccc(NC(=O)c2ccc(NC(=O)COC(=O)Cc3ccc(OC)cc3)cc2)cc1 | ? | 3.5µM | 2.5µM | . | 11µM | ?
CC(=O)C1=C(C)N(Cc2ccco2)C(=O)N[C@@H]1c1ccccc1 | / | / | / | / | . | /
COc1ccc2nc(NC(=O)Nc3ccccc3OC)sc2c1 | ? | ? | 0.63µM | 0.95µM | / | ?
CCOc1ccc(C(=O)Nc2cccc(C)n2)cc1 | ? | 2µM | 1µM | 2.39µM | 5.01µM | ?
Cc1ccccc1Nc1nc(N)nc(COC(=O)[C@@H](NC(=O)c2ccccc2Cl)C(C)C)n1 | . | . | . | . | / | .
Cc1occc1C(=O)N/N=C/C=C/c1ccccc1[N+](=O)[O-] | . | . | . | ? | . | .
CC(=O)Nc1ccc(S(=O)(=O)NCCc2csc3nc(-c4cccc(C)c4)nn23)cc1 | / | / | / | . | / | /
Cc1ccc(C(=O)NC(=S)NCC2CCCO2)cc1 (centres undefined) | ? | 2.8µM | ? | 17µM | 14µM | ?
CN(C)c1ccc(C(=O)Nc2nc3c(s2)CCCC3)cc1 | ? | 0.45µM | 0.32µM | 0.24µM | 0.63µM | ?
CCN1CCC(CNCc2cn(-c3ccc(OC)cc3)nc2-c2ccccc2Cl)C1 (centres undefined) | . | . | . | . | / | .
CCOc1cccc(/C=N/NC(=S)Nc2cc(S(=O)(=O)N3CCOCC3)ccc2N2CCOCC2)c1O | . | . | . | ? | . | 5.8µM
N/C(=N\OC(=O)CCC1CCCC1)c1cccnc1 | . | . | . | 13µM | . | ?
COc1ccc(CCNC(=O)C(=O)NCC2OCCN2S(=O)(=O)c2ccc(C)cc2)cc1 (centres undefined) | . | . | . | . | / | .
CCOC(=O)c1cccc(NC(=O)Nc2ccc(OCC)cc2)c1 | . | 1.78µM | 2.82µM | 2.69µM | 10µM | ?
Cc1cc(C)nc(NS(=O)(=O)c2ccc(NC(=O)c3ccccc3O)cc2)n1 | / | / | / | ? | . | /
COc1ccc(-c2noc(N3CCC(C(=O)Nc4cc(OC)ccc4OC)CC3)n2)cc1 | . | . | . | . | / | ?
COc1cccc(NC(=O)COC(=O)CCn2c(C)csc2=O)c1 | . | . | . | . | / | .
Cc1ccc(C(=O)Nc2ccc3c(c2)OCO3)cc1S(=O)(=O)N1CCCC1 | . | ? | ? | 12µM | . | .
Cc1[nH]n(-c2ccccc2)c(=O)c1N=Nc1ccc2c(c1)OCO2 | . | ? | ? | 6µM | 18µM | ?
Cc1cc(-c2nnco2)c(C)n1-c1ccccc1 | 11µM | ? | ? | 12µM | ? | ?
SMILES | ELG1 genotox | NPC1 promoter act | Rab9 promoter act | FLuc counter | SMN2 splice up | ELG1 DNA repair
Cn1c(=O)[nH]c(=O)c2c1nc(CN1CCN(c3ccc(F)cc3)CC1)n2CCCc1ccccc1 | . | . | . | . | . | ?
CCN(CC)c1nc2cc(C)ccc2cc1/C=C(\C#N)C(N)=O | . | . | . | . | . | .
Cc1cc(C(=O)OCC(=O)c2ccccc2)c2ccccc2n1 | . | . | . | ? | / | .
Cc1cccc(NC(=O)c2c(Br)sc3c2CCCC3)c1 | / | / | / | ? | . | /
Cc1cc(C)cc(NC(=O)c2cc3c(=O)n4ccccc4nc3s2)c1 | . | . | . | . | / | .
O=C(NC(=S)Nc1ccc2c(c1)OCO2)c1ccc(Cl)cc1 | ? | 3.98µM | 2.24µM | ? | 12.6µM | ?
COc1ccc2c(c1)O/C(=C\c1ccccc1C)C2=O | . | . | ? | 13.5µM | / | ?
O=C(Nc1ccc2c(c1)OCO2)c1cnc(Cl)c(Cl)c1 | . | ? | 3.5µM | 7.6µM | / | ?
COc1cccc2sc(N)nc12 | . | . | . | . | . | .
O=C(c1cc2ccccc2oc1=O)N(Cc1ccco1)C1CCS(=O)(=O)C1 (centres undefined) | 18µM | ? | ? | 15µM | . | ?
CC1CC(C)CN(S(=O)(=O)c2ccc(C(=O)Nc3nnc(-c4cccs4)o3)cc2)C1 (centres undefined) | . | . | . | . | . | 5.8µM
CCOc1ccc(/C=N/Nc2cc(N3CCOCC3)nc(C)n2)c(O)c1 | . | . | . | . | / | .
CCc1noc(C)c1C(=O)Nc1nc2c(C)cc(C)cc2s1 | . | . | . | 11µM | / | .
CCOc1ccc(NC(=O)c2ccc(CC)s2)c([N+](=O)[O-])c1 | ? | ? | 2.2µM | . | / | ?
CCCCN(C(=O)c1ccc2c(c1)OCCO2)c1c(N)n(CC(C)C)c(=O)[nH]c1=O | . | . | . | . | / | .
CCC(C)c1ccc(NC(=O)C2=CC=CN3CCS(=O)(=O)N=C23)cc1 (centres undefined) | ? | . | ? | 2.13µM | / | ?
